# Source: paper PMC7862700, “An all-to-all approach to the identification of sequence-specific readers for epigenetic DNA modifications on cytosine”
# Columns and labels:
# Assay in all cases: DAPPL (digital affinity profiling via proximity ligation, sequencing); 10 mM Tris-HCl pH 7.5, 50 mM NaCl, 1 mM DTT, 4% glycerol, room temperature, 30 min; GST-TFs on glutathione beads, 16-mer random dsDNA library, 0.1% formaldehyde crosslink after washing; high values mean tight binding
# [1] = target: T1, FLI1 (Homo sapiens, UniProt Q01543 1-452); settings: protein: recombinant; tags: N-terminal GST; dsDNA, one strand shown
# T1 sequence: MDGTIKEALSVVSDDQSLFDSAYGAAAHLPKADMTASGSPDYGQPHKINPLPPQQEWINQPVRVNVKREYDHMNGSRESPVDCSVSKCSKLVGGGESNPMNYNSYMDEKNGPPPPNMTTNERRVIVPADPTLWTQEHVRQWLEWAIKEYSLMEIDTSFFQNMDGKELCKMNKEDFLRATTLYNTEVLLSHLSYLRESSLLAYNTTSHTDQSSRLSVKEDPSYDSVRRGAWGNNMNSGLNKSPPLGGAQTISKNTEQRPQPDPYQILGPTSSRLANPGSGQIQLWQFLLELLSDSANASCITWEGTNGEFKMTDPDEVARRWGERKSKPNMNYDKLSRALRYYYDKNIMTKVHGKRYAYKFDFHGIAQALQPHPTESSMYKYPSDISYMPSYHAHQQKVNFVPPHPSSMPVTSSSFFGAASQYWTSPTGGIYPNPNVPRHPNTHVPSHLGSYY
# How it was run: (§1)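 Each value of binding signal is a hexamer's read frequency for a factor divided by the same hexamer's frequency in the tag-only sample. Barcoded, bead-captured GST fusions of human transcription factors made in yeast were pooled with that sample and incubated with 200 nmole of a random double-stranded 16-mer DNA library in Tris/NaCl/DTT/glycerol buffer at room temperature for 30 min. Washing, 0.1% formaldehyde crosslinking, proximity ligation, PCR and Illumina NextSeq500 sequencing followed.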
# [2] = target: T2, ELK1 (Homo sapiens, UniProt P19419 1-428); settings: protein: recombinant; tags: N-terminal GST; dsDNA, one strand shown
# T2 sequence: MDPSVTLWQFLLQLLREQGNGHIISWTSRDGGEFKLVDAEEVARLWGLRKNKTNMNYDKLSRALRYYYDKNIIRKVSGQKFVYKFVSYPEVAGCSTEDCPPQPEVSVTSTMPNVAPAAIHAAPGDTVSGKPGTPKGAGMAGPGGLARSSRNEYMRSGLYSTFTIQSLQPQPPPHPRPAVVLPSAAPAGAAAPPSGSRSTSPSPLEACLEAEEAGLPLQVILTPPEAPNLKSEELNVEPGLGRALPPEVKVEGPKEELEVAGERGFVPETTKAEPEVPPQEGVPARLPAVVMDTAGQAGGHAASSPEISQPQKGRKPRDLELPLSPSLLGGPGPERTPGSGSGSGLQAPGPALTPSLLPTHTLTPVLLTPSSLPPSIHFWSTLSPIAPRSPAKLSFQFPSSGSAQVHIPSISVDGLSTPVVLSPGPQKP
# How it was run: as §1
# [3] = target: T3, GABPA (Homo sapiens, UniProt Q06546 1-454); settings: protein: recombinant; tags: N-terminal GST; dsDNA, one strand shown
# T3 sequence: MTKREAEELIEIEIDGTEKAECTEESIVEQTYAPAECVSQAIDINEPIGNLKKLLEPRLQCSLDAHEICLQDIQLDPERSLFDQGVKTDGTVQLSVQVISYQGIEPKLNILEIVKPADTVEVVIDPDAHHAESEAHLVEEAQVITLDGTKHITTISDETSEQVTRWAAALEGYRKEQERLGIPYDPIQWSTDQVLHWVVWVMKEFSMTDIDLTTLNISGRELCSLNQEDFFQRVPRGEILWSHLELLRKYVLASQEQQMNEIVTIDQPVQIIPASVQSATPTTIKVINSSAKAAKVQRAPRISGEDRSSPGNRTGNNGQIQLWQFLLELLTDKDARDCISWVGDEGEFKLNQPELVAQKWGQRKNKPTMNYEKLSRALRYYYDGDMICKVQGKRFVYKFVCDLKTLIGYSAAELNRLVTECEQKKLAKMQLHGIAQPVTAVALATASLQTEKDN
# How it was run: as §1
# [4] = target: T4, ERG (Homo sapiens, UniProt P11308 1-479); settings: protein: recombinant; tags: N-terminal GST; dsDNA, one strand shown
# T4 sequence: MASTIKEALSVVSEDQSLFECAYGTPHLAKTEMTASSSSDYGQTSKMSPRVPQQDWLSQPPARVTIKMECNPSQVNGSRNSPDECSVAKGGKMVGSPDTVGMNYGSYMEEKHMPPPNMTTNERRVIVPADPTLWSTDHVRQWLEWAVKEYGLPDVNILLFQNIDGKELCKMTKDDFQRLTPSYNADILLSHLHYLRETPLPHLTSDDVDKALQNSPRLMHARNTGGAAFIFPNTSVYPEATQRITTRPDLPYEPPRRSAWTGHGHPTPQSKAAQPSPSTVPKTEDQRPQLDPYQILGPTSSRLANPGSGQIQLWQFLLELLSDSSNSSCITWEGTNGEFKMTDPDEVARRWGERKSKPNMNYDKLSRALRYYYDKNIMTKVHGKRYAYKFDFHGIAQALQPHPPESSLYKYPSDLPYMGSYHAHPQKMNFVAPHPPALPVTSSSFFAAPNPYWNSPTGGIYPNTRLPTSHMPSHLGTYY
# How it was run: as §1
# [5] = target: ELF1 (Homo sapiens, UniProt P32519 1-619); settings: protein: recombinant; tags: N-terminal GST; dsDNA, one strand shown
# How it was run: as §1
# [6] = target: T5, EHF (Homo sapiens, UniProt Q9NZC4 1-300); settings: protein: recombinant; tags: N-terminal GST; dsDNA, one strand shown
# T5 sequence: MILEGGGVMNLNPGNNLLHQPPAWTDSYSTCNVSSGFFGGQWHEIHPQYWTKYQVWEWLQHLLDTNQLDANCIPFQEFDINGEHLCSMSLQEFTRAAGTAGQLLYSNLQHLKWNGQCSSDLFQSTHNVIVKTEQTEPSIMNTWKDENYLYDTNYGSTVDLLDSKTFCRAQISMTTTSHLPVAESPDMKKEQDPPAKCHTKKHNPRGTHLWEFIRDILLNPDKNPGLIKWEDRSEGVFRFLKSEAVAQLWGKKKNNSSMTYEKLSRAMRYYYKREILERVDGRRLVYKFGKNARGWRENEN
# How it was run: as §1
# [7] = target: SPI1 (Homo sapiens, UniProt P17947 1-270); settings: protein: recombinant; tags: N-terminal GST; dsDNA, one strand shown
# How it was run: as §1
# [8] = target: SPIB (Homo sapiens, UniProt Q01892 1-262); settings: protein: recombinant; tags: N-terminal GST; dsDNA, one strand shown
# How it was run: as §1
# [9] = target: T6, ELK3 (Homo sapiens, UniProt P41970 1-407); settings: protein: recombinant; tags: N-terminal GST; dsDNA, one strand shown
# T6 sequence: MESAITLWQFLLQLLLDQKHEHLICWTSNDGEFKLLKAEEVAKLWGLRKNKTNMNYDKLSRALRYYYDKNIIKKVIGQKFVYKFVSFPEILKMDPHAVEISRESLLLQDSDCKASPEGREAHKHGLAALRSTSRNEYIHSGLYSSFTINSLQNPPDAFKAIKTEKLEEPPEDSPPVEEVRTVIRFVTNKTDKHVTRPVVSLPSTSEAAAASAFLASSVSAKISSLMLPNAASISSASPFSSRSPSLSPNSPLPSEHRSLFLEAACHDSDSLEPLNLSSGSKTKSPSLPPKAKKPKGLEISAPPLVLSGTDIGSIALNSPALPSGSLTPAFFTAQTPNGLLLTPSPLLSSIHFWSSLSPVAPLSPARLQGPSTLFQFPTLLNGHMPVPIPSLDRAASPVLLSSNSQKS
# How it was run: as §1
# [10] = target: T7, FEV (Homo sapiens, UniProt Q99581 1-238); settings: protein: recombinant; tags: N-terminal GST; dsDNA, one strand shown
# T7 sequence: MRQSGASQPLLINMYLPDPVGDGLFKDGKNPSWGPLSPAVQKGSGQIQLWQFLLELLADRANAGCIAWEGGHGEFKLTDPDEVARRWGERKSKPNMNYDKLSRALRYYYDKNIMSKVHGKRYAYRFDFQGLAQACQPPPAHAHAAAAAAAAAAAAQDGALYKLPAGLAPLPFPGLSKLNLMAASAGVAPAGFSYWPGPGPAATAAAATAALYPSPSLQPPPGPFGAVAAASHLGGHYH
# How it was run: as §1
# [11] = target: ETV5 (Homo sapiens, UniProt P41161 1-510); settings: protein: recombinant; tags: N-terminal GST; dsDNA, one strand shown
# How it was run: as §1
# [12] = target: HSF1 (Homo sapiens, UniProt Q00613 1-529); settings: protein: recombinant; tags: N-terminal GST; chain copies: 3; dsDNA, one strand shown
# How it was run: as §1
# [13] = target: T8, SPIC (Homo sapiens, UniProt Q8N5J4 1-248); settings: protein: recombinant; tags: N-terminal GST; dsDNA, one strand shown
# T8 sequence: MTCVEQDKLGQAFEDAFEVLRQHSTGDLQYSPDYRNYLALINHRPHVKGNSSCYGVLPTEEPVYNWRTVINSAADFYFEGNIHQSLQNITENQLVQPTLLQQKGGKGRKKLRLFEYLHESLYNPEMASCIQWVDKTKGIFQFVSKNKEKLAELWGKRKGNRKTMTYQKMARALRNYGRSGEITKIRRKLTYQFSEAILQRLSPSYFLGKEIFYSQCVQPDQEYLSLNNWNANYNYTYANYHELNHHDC
# How it was run: as §1
# [14] = target: ELF4 (Homo sapiens, UniProt Q99607 1-663); settings: protein: recombinant; tags: N-terminal GST; dsDNA, one strand shown
# How it was run: as §1
# [15] = target: T9, ELK4 (Homo sapiens, UniProt P28324-2 1-405); settings: protein: recombinant; tags: N-terminal GST; dsDNA, one strand shown
# T9 sequence: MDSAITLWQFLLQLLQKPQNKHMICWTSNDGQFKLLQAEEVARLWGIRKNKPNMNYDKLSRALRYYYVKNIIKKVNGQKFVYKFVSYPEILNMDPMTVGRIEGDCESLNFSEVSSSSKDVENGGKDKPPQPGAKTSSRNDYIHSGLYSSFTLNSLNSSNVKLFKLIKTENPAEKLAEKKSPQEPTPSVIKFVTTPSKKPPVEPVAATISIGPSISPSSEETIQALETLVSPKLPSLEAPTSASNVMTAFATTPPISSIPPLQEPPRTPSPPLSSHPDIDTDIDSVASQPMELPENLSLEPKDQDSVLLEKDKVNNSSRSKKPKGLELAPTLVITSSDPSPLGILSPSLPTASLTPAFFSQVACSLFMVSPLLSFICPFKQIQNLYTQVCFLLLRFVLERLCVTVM
# How it was run: as §1
# [16] = target: T10, ETV2 (Homo sapiens, UniProt O00321 1-342); settings: protein: recombinant; tags: N-terminal GST; dsDNA, one strand shown
# T10 sequence: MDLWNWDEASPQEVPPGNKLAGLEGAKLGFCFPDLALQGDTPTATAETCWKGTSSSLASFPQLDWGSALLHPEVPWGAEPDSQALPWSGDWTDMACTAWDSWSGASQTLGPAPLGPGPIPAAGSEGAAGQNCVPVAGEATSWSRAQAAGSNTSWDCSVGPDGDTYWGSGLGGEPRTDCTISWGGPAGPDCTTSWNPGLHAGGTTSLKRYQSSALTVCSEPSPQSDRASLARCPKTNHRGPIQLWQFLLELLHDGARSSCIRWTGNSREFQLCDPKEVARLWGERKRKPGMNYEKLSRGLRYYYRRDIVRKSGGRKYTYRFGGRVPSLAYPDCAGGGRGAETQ
# How it was run: as §1
# [17] = target: T11, ELF3 (Homo sapiens, UniProt P78545 1-371); settings: protein: recombinant; tags: N-terminal GST; dsDNA, one strand shown
# T11 sequence: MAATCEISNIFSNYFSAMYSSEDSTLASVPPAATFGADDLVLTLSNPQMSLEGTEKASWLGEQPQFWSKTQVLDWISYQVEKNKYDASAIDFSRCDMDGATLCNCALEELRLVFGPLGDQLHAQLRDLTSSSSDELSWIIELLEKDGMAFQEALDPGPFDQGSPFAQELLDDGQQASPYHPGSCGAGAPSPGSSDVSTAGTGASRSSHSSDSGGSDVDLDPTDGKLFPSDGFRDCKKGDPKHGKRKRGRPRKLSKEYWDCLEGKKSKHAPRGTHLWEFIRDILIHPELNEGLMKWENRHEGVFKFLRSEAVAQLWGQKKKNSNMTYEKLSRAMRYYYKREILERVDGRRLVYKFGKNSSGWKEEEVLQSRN
# How it was run: as §1
# [18] = target: CRX (Homo sapiens, UniProt O43186 1-299); settings: protein: recombinant; tags: N-terminal GST; dsDNA, one strand shown
# How it was run: as §1
# [19] = target: ETV1 (Homo sapiens, UniProt P50549 1-477); settings: protein: recombinant; tags: N-terminal GST; dsDNA, one strand shown
# How it was run: as §1
# SPIB, sequence (Q01892 whole entry): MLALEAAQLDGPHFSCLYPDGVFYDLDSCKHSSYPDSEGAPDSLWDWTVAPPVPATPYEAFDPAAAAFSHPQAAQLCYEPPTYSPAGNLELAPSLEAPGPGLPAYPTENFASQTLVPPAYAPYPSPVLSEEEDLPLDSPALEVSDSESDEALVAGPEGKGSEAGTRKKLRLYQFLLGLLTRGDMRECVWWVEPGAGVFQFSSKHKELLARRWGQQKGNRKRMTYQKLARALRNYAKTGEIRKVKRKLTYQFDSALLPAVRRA
# ETV5, sequence (P41161 whole entry): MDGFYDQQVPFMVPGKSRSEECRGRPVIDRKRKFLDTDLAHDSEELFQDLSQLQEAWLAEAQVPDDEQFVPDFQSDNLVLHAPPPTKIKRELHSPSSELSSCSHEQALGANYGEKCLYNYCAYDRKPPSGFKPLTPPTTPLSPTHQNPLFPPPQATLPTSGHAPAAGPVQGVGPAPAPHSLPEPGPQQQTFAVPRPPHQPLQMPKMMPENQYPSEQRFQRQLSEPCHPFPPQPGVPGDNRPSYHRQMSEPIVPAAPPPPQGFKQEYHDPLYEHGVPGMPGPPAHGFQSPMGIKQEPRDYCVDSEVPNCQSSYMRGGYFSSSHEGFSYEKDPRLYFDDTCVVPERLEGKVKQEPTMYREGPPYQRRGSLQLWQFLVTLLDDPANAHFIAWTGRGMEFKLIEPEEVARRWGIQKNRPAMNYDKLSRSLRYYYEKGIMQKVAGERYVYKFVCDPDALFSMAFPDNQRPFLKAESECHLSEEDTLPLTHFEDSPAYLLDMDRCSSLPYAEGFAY
# CRX, sequence (O43186 whole entry): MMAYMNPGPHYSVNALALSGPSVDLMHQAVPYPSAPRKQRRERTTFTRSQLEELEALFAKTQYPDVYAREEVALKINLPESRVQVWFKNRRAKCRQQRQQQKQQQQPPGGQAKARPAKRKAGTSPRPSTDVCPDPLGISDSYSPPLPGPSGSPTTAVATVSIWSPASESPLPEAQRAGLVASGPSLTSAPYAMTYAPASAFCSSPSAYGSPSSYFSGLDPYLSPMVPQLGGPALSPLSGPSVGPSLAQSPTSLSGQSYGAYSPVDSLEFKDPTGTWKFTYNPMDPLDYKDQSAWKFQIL
# HSF1, sequence (Q00613 whole entry): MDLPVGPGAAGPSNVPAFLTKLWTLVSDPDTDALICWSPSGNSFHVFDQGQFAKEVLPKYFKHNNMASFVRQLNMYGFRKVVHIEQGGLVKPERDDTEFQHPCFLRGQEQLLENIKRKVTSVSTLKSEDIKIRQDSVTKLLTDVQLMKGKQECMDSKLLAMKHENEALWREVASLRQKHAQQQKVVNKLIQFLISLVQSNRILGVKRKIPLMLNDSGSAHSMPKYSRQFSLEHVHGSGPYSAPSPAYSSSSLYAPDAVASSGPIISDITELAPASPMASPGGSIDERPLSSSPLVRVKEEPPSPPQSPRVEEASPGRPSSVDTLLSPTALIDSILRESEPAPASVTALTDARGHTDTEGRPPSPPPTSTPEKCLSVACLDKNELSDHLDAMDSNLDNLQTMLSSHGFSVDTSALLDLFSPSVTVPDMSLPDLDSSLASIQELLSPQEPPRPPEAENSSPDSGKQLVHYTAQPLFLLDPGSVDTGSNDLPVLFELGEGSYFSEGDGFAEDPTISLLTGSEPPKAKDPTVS
# ETV1, sequence (P50549 whole entry): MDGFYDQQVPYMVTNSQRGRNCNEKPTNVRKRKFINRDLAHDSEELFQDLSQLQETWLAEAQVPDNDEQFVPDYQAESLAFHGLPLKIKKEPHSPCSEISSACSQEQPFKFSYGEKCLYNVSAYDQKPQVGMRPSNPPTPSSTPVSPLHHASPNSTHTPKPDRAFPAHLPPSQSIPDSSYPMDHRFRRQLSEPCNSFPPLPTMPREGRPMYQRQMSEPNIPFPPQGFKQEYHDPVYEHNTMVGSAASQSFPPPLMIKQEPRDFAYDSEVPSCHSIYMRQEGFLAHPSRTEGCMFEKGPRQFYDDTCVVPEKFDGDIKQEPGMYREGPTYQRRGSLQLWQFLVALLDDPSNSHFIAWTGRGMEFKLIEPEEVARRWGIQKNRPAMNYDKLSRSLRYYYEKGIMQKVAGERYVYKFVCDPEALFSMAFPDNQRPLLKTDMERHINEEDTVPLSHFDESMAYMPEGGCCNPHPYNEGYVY
# ELF4, sequence (Q99607 whole entry): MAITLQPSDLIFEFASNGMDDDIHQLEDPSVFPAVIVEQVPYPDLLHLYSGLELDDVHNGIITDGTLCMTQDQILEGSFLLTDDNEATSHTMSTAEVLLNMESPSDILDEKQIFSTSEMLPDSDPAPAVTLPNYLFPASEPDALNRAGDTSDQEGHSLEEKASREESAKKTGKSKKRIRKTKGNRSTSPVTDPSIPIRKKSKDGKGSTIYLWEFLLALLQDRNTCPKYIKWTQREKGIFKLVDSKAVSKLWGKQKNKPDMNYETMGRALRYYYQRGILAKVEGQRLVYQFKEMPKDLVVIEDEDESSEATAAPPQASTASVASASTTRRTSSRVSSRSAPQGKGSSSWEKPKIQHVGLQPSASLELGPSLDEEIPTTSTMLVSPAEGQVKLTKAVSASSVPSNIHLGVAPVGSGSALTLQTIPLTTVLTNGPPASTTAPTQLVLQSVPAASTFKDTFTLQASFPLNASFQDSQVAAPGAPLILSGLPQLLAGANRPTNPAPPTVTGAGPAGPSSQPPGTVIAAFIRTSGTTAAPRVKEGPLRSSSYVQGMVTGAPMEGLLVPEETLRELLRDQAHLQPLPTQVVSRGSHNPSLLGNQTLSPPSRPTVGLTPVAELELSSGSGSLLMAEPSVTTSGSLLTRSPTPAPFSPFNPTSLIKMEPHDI
# ELF1, sequence (P32519 whole entry): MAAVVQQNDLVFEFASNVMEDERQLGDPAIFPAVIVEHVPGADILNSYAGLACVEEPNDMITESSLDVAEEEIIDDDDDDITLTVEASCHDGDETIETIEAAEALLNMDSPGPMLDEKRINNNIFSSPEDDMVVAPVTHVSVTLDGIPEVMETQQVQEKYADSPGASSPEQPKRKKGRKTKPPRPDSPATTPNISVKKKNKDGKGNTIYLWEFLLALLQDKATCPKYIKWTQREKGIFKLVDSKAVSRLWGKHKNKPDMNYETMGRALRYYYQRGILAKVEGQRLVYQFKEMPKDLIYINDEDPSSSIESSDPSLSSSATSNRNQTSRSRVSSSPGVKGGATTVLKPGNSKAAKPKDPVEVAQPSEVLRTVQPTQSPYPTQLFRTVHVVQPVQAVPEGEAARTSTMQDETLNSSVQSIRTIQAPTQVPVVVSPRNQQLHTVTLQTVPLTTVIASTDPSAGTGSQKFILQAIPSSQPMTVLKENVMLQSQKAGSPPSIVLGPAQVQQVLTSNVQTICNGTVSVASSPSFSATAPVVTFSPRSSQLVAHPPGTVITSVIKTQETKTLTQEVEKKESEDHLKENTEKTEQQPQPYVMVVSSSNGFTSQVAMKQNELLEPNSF
sequence,measurement,setting,value
TTATTG,binding signal,[1],"1.24 fold enrichment (6-mer frequency, TF over GST control)"
same,binding signal,[2],"1.27 fold enrichment (6-mer frequency, TF over GST control)"
same,binding signal,[3],"1.28 fold enrichment (6-mer frequency, TF over GST control)"
same,binding signal,[4],"1.24 fold enrichment (6-mer frequency, TF over GST control)"
same,binding signal,[5],"1.3 fold enrichment (6-mer frequency, TF over GST control)"
same,binding signal,[6],"1.29 fold enrichment (6-mer frequency, TF over GST control)"
same,binding signal,[7],"1.18 fold enrichment (6-mer frequency, TF over GST control)"
same,binding signal,[8],"1.31 fold enrichment (6-mer frequency, TF over GST control)"
same,binding signal,[9],"1.38 fold enrichment (6-mer frequency, TF over GST control)"
same,binding signal,[10],"1.28 fold enrichment (6-mer frequency, TF over GST control)"
same,binding signal,[11],"1.32 fold enrichment (6-mer frequency, TF over GST control)"
same,binding signal,[12],"1.71 fold enrichment (6-mer frequency, TF over GST control)"
same,binding signal,[13],"1.29 fold enrichment (6-mer frequency, TF over GST control)"
same,binding signal,[14],"1.36 fold enrichment (6-mer frequency, TF over GST control)"
same,binding signal,[15],"1.43 fold enrichment (6-mer frequency, TF over GST control)"
same,binding signal,[16],"1.33 fold enrichment (6-mer frequency, TF over GST control)"
same,binding signal,[17],"1.35 fold enrichment (6-mer frequency, TF over GST control)"
same,binding signal,[18],"2.35 fold enrichment (6-mer frequency, TF over GST control)"
same,binding signal,[19],"1.24 fold enrichment (6-mer frequency, TF over GST control)"
